The nature of experiment [1]: ATG_EGR_CIS: Attagene CIS-FACTORIAL HepG2 Assay for human Early Growth Response 1 (EGR1) (AID 2282938). The settings on record: HepG2 Attagene CIS-FACTORIAL EGR reporter mRNA; actives raise or lower the signal. The gist of the method:
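Activity is taken as induction or loss of reporter mRNA versus DMSO, fitted bidirectionally. Transcripts from cis-regulated reporter units in transiently transfected HepG2 were measured after 24 h by RT-PCR with capillary electrophoresis.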

Experiment [2] can be described thus: ATG_M_19_CIS: Attagene CIS-FACTORIAL HepG2 Assay for M19 Transcription Factor (Internal Marker) (AID 2282939). The settings on record: HepG2 Attagene CIS-FACTORIAL M19 internal marker reporter; actives raise or lower the signal. In a few lines:
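Signals come from fluorescence of labelled reporter-specific PCR fragments resolved by capillary electrophoresis, following 24 h treatment of HepG2 cells transfected with cis-promoter reporter units; activity was fitted in both directions relative to DMSO.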

Experiment [3] is described as follows: ATG_ERE_CIS: Attagene CIS-FACTORIAL HepG2 Assay for Estrogen Response Element (ERE) (AID 2282940). The settings on record: HepG2 ERE cis-reporter, Attagene RNA transcript; actives raise or lower the signal. In a few lines: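 Fluorescence of capillary-separated, FAM-labelled reporter cDNA fragments indicates reporter mRNA levels in HepG2 cells exposed to chemicals for 24 h. Transient transfection with cis-regulated units; data fitted in both directions against DMSO.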

Experiment [4] is described as follows: ATG_Ets_CIS: Attagene CIS-FACTORIAL HepG2 Assay for human Erythroblast Transformation Specific (ETS) (AID 2282941). The conditions noted are these: HepG2 ETS cis-reporter transcription, actives raise or lower the signal. The gist of the method:
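HepG2 cells transiently transfected with cis-promoter reporter transcription units were dosed for 24 h; reporter mRNA was measured by RT-PCR, 6-FAM primer extension, HpaI digestion and capillary electrophoresis, with bidirectional fitting against DMSO baseline.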

For experiment [5], the target named is Hepatocyte nuclear factor 3-beta (Homo sapiens) (UniProt Q9Y261). Description: ATG_FoxA2_CIS: Attagene CIS-FACTORIAL HepG2 Assay for human Forkhead box A2 (FOXA2) (AID 2282942). The settings on record: HepG2 cis-reporter transcription factor activity, 24 h; actives raise or lower the signal. In a few lines: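 Reporter transcript induction is measured by fluorescence after capillary electrophoresis of RT-PCR products from HepG2 cells exposed 24 h. Cis-regulated reporter units report endogenous factor activity; curves fitted both directions against DMSO.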

The nature of experiment [6]: ATG_GATA_CIS: Attagene CIS-FACTORIAL HepG2 Assay for human GATA Binding Protein (AID 2282944). The conditions noted are these: HepG2 GATA cis-element reporter, Attagene multiplex mRNA; actives raise or lower the signal. In a few lines: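 After transfecting HepG2 cells with multiple cis-regulated reporter units, chemicals are dosed for 24 h; isolated RNA undergoes RT-PCR and fluorescent labeling before capillary electrophoresis, with activity expressed against DMSO.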

Experiment [7] in a line: ATG_GLI_CIS: Attagene CIS-FACTORIAL HepG2 Assay for human Zinc Finger Protein GLI1 (AID 2282945). The conditions noted are these: HepG2, Attagene cis-factorial reporter mRNA, GLI element; actives raise or lower the signal. In a few lines: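 HepG2 cells transiently transfected with cis-promoter multiplexed reporter units report endogenous transcription factor activity. After 24 h chemical exposure, reporter mRNA was quantified by RT-PCR, 6-FAM labelling, HpaI digestion and capillary electrophoresis, with bidirectional fitting against DMSO.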

For experiment [8], the target named is Bile acid receptor (Homo sapiens) (UniProt Q96RI1). Description: ATG_IR1_CIS: Attagene CIS-FACTORIAL HepG2 Assay for human Nuclear Receptor Subfamily 1 Group H Member 4 (NR1H4), IR1 submotif (AID 2282946). The conditions noted are these: IR1 reporter transcription, actives raise or lower the signal. In a few lines: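 Transient MRTU transfection, HepG2; 24 h dosing; RNA → RT-PCR → 6-FAM primer extension → HpaI digest → capillary electrophoresis fluorescence. Gain/loss of signal fitted relative to DMSO.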

A short description of experiment [9]: ATG_GRE_CIS: Attagene CIS-FACTORIAL HepG2 Assay for human Glucocorticoid Response Elements (GRE) (AID 2282947). The conditions noted are these: HepG2 GRE cis-reporter, Attagene multiplex mRNA; actives raise or lower the signal. In a few lines:
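Following 24 h chemical exposure of transiently transfected HepG2 cells, total RNA was reverse-transcribed and reporter cDNA amplified, fluorescently labelled and sized by capillary electrophoresis. Signal gain or loss was fitted relative to DMSO vehicle.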

Experiment [10] is described as follows: ATG_ISRE_CIS: Attagene CIS-FACTORIAL HepG2 Assay for human Interferon Regulatory Factor 1 (IRF1) binding to an Interferon-Stimulated Response Element (ISRE) (AID 2282948). The settings on record: HepG2 ISRE cis-reporter (Attagene), mRNA transcription readout; actives raise or lower the signal. The gist of the method:
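HepG2 cells transiently transfected with multiplexed cis-promoter reporter units; after 24 h compound exposure, reporter mRNA quantified by RT-PCR, FAM labelling, HpaI digestion and capillary electrophoresis. Bidirectional fit versus DMSO baseline.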

The nature of experiment [11]: ATG_M_32_CIS: Attagene CIS-FACTORIAL HepG2 Assay for M32 Transcription Factor (Internal Marker) (AID 2282949).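 Note: background control marker of the multiplexed CIS panel rather than a real target.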 The settings on record: HepG2 Attagene cis-factorial M32 reporter, mRNA; actives raise or lower the signal. The gist of the method: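 Fluorescent capillary electrophoresis peaks of HpaI-digested, FAM-labelled RT-PCR reporter products give the signal. Source: transiently transfected human liver HepG2 cells, 24 h after chemical dosing; bidirectional fitting against DMSO.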

Experiment [12] deals with Hypoxia-inducible factor 1-alpha (Homo sapiens) (UniProt Q16665). Description: ATG_HIF1a_CIS: Attagene CIS-FACTORIAL HepG2 Assay for human Hypoxia Inducible Factor 1 (HIF1A) (AID 2282951). The settings on record: HepG2 Attagene cis-factorial HIF1a reporter transcription; actives raise or lower the signal. The gist of the method: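 Fluorescence intensity of capillary-separated, 6-FAM-labelled reporter amplicons gives mRNA induction in HepG2 cells carrying transfected cis-promoter reporter units; cells exposed 24 h, responses fitted up or down from DMSO.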

The target of experiment [13] is Hepatocyte nuclear factor 6 (Homo sapiens) (UniProt Q9UBC0). Description: ATG_HNF6_CIS: Attagene CIS-FACTORIAL HepG2 Assay for human Hepatocyte Nuclear Factor 6 (HNF6) (AID 2282952). The conditions noted are these: HepG2 Attagene cis-factorial HNF6 reporter transcription; actives raise or lower the signal. In a few lines:
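HepG2 cells transiently transfected with cis-element-driven multiple reporter transcription units, dosed 24 h; reporter mRNA quantified by RT-PCR, FAM primer extension, HpaI digestion and capillary electrophoresis; bidirectional fit versus DMSO baseline.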

For experiment [14], the target named is Heat shock factor protein 1 (Homo sapiens) (UniProt Q00613). Put plainly: ATG_HSE_CIS: Attagene CIS-FACTORIAL HepG2 Assay for human Heat Shock Transcription Factor 1 (HSE) (AID 2282953). The settings on record: HepG2 HSE cis-reporter, Attagene RNA transcription; actives raise or lower the signal. The gist of the method: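 Endogenous transcription factor activity captured via cis-promoter reporter units transfected into HepG2; treatment lasted 24 h. Fluorescence intensity of reporter fragments analysed with bidirectional curve fitting, DMSO baseline.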

Experiment [15] is described as follows: ATG_MRE_CIS: Attagene CIS-FACTORIAL HepG2 Assay for human Metal Responsive Element (MRE) (AID 2282954). The settings on record: HepG2 MRE cis-reporter transcription, Attagene multiplex; actives raise or lower the signal. The gist of the method:
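Step one: transfect HepG2 with cis-regulated reporter units. Step two: dose 24 h. Step three: isolate RNA, RT-PCR, 6-FAM label, HpaI digest, capillary electrophoresis. Fit bidirectionally to DMSO.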

Experiment [16] addresses Paired box protein Pax-6 (Homo sapiens) (UniProt P26367). Description: ATG_Pax6_CIS: Attagene CIS-FACTORIAL HepG2 Assay for human Paired Box 6 (PAX6) (AID 2282956). The settings on record: HepG2 CIS-FACTORIAL PAX6 reporter transcription, RNA readout; actives raise or lower the signal. In a few lines: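 HepG2 cells transiently transfected with multiplexed cis-promoter reporter units (endogenous TF activity) were dosed for 24 h. Reporter mRNA was quantified by RT-PCR, 6-FAM labeling, HpaI digestion and capillary electrophoresis; bidirectional fitting versus DMSO baseline.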

A short description of experiment [17]: ATG_M_06_CIS: Attagene CIS-FACTORIAL HepG2 Assay for M06 Transcription Factor (Internal Marker) (AID 2282950). The conditions noted are these: HepG2 Attagene CIS-FACTORIAL M06 internal marker reporter; actives raise or lower the signal. In a few lines: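 HepG2 liver cells, 24 h exposure. Reporter transcripts from transfected cis-element constructs quantified by RT-PCR/capillary electrophoresis fluorescence. Bidirectional curve fit against DMSO.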

The nature of experiment [18]: ATG_PBREM_CIS: Attagene CIS-FACTORIAL HepG2 Assay for human Phenobarbital-responsive Enhancer Module (PBREM) (AID 2282955). The settings on record: HepG2 PBREM cis-reporter, Attagene multiplexed transcription; actives raise or lower the signal. The gist of the method: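 Cells were transfected with cis-element reporter units and treated for 24 h, after which RNA was extracted and reporter transcripts measured by RT-PCR and capillary electrophoresis.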

The nature of experiment [19]: ATG_FoxO_CIS: Attagene CIS-FACTORIAL HepG2 Assay for human Forkhead box O (FoxO) (AID 2282943). The settings on record: HepG2 Attagene cis-reporter, FoxO element, mRNA; actives raise or lower the signal. The gist of the method:
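Values reflect reporter mRNA induction or loss in HepG2 cells 24 h post-dosing, fitted bidirectionally with DMSO as negative control and baseline. Detection used RT-PCR and fluorescence capillary electrophoresis.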

The values that follow come from PubChem BioAssay (EPA / NIEHS).

The structures appear in SMILES notation. Calls of active or inactive are those of the source. Rule for the calls: active = hit-call score of the fitted dose curve at least 0.9, where 1 is the maximum; inactive = score below 0.9.

Sequence of Hypoxia-inducible factor 1-alpha (Homo sapiens) (Q16665 whole entry, looked up): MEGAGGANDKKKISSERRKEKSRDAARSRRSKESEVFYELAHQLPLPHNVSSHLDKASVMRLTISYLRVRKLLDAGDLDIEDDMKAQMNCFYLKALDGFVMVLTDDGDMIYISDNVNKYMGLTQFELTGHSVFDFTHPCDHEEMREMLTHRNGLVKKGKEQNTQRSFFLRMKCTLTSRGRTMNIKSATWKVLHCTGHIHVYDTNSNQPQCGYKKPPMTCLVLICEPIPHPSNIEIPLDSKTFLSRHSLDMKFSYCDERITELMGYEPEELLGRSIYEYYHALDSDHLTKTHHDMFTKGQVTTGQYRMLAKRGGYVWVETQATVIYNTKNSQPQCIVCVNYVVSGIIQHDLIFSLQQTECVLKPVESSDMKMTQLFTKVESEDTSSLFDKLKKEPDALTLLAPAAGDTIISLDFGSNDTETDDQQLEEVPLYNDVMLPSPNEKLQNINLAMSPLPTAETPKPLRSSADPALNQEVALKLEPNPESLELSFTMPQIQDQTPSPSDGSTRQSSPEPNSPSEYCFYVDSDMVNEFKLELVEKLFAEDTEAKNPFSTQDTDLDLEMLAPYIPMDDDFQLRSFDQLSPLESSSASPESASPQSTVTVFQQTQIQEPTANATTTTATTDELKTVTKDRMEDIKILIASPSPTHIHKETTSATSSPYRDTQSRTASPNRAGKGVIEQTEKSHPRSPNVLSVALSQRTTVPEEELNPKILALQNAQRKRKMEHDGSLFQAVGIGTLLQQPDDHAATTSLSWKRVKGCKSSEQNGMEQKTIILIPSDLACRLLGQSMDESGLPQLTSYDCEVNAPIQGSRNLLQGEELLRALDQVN
Sequence of Bile acid receptor (Homo sapiens) (Q96RI1 whole entry, looked up): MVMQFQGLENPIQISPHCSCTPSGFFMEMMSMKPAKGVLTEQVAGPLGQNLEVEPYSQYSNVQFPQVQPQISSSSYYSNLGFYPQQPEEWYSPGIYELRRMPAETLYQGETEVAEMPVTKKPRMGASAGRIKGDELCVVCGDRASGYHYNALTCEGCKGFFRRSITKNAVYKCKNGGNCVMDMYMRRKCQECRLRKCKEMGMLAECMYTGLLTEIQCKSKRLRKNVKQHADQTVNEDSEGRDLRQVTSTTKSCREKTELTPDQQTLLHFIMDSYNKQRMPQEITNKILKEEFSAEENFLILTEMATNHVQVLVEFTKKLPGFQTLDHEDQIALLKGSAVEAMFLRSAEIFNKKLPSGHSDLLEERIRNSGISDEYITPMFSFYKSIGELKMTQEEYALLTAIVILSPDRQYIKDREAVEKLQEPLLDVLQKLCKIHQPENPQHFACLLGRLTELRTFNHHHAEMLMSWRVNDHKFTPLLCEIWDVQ
Sequence of Paired box protein Pax-6 (Homo sapiens) (P26367 whole entry, looked up): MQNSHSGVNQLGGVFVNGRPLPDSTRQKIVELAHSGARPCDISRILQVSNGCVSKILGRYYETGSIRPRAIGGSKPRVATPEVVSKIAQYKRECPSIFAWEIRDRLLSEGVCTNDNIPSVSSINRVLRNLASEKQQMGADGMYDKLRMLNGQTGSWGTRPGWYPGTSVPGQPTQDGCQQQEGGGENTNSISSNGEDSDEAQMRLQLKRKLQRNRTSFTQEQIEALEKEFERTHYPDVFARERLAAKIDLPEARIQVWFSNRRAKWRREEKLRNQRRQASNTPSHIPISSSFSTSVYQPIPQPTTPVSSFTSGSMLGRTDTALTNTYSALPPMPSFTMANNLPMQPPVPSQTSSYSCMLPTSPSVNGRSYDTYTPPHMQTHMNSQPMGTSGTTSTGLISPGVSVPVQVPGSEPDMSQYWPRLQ
Sequence of Heat shock factor protein 1 (Homo sapiens) (Q00613 whole entry, looked up, the tested form may be a part): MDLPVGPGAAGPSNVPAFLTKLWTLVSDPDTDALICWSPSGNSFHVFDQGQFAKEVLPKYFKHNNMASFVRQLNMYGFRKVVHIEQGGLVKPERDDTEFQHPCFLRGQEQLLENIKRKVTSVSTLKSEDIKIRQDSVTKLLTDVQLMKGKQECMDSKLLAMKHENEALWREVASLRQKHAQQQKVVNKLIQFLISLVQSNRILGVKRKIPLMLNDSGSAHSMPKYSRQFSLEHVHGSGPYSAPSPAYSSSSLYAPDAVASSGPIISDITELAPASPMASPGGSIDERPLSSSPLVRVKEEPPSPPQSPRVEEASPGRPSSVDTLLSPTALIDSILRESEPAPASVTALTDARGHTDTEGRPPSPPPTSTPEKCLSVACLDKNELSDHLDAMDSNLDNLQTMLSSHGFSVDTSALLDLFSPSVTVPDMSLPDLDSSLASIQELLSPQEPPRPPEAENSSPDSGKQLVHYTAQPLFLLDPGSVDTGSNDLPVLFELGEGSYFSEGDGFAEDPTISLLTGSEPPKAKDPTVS
Sequence of Hepatocyte nuclear factor 3-beta (Homo sapiens) (Q9Y261 whole entry, looked up): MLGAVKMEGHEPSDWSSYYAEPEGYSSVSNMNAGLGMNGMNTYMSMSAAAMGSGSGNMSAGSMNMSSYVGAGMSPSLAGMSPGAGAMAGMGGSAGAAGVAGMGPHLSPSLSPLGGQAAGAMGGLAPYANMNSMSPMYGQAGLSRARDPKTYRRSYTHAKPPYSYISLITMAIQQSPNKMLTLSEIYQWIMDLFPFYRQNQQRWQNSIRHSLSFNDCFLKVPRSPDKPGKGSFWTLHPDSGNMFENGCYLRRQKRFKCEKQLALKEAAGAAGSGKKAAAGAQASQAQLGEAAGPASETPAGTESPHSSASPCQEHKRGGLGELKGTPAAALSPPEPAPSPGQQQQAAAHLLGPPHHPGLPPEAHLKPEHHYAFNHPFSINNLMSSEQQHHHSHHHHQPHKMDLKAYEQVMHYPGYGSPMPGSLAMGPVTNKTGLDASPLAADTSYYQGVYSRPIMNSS
Sequence of Hepatocyte nuclear factor 6 (Homo sapiens) (Q9UBC0 whole entry, looked up): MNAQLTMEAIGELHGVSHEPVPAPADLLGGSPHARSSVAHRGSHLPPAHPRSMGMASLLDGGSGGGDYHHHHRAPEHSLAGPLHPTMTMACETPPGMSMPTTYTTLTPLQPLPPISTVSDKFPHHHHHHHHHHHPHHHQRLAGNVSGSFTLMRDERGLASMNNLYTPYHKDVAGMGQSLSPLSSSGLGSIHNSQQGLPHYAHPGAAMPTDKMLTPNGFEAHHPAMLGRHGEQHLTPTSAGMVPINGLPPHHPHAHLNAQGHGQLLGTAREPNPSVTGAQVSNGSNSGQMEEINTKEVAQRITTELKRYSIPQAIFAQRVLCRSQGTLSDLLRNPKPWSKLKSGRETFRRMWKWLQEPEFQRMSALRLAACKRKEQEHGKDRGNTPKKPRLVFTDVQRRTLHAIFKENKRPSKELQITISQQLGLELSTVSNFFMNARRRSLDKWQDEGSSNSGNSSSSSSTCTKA

In the case of `O=NN1CCCCCC1`, the result in experiment [1], in [2], in [3], in experiment [4], in experiment [5] and in [6] was inactive. Besides, the result in [7], in experiment [8], in experiment [9], in experiment [10], in experiment [11] and in [12] was inactive. Also, the result in experiment [13], in experiment [14], in [15] and in [16] was inactive.
Regarding `BrCc1ccc(Br)cc1`, the compound was called inactive in [1], in experiment [2], in experiment [3], in experiment [4], in experiment [5] and in experiment [7]. The compound was called inactive in experiment [8], in [10], in [11], in [17], in [12] and in [13]. The result in experiment [14], in experiment [15], in experiment [18] and in experiment [16] was inactive.
As to `COCC(=O)N(c1c(C)cccc1C)[C@H](C)C(=O)OC`, the call in experiment [1], in experiment [2], in [3], in [4], in [5] and in experiment [19] was inactive. Also, the call in [6], in experiment [7], in [8], in experiment [10], in experiment [12] and in experiment [13] was inactive. Also, the outcome in experiment [14], in [15], in experiment [18] and in experiment [16] was inactive.
The term AC50 denotes the midpoint of the concentration-response curve, whichever way the signal moves. Turning to `O=[N+]([O-])c1ccc(Nc2ccccc2)cc1`, the result in [1], in [2], in experiment [3], in experiment [4], in experiment [5] and in experiment [19] was inactive. The result in experiment [6], in experiment [7], in experiment [8], in experiment [9], in [11] and in experiment [17] was inactive. Moreover, the compound was called inactive in experiment [12], in [13], in [14] and in experiment [16]. Further, the figures for the concentration at half-maximal activity (AC50) in [15] and in experiment [18] were 80.4 µM (active) and 23.8 µM (active), respectively.
Turning to `Nc1ccc(Br)cc1`, the compound was classed as inactive in experiment [1], in [2], in experiment [3], in experiment [4], in experiment [5] and in experiment [19]. Besides, the outcome in experiment [6], in experiment [7], in experiment [8], in [9], in experiment [10] and in experiment [17] was inactive. Also, the compound was called inactive in experiment [12], in experiment [13], in experiment [14], in experiment [15], in [18] and in experiment [16].
For the compound `N#Cc1cccnc1`, the compound was called inactive in experiment [1], in [2], in experiment [3], in [5], in [6] and in [7]. In addition, the outcome in experiment [8], in [9], in [10], in experiment [11], in experiment [17] and in experiment [12] was inactive. Further, the result in [13], in experiment [14], in experiment [15], in [18] and in [16] was inactive.
As to `Cc1cc(Cl)ccc1O`, the result in [1], in [2], in experiment [4], in [5], in [19] and in experiment [6] was inactive. For the same compound, the outcome in [7], in [8], in [9], in experiment [10], in [11] and in experiment [17] was inactive. Also, the call in experiment [12], in experiment [13], in experiment [15], in experiment [18] and in experiment [16] was inactive.
Regarding `C=CC(F)(C(F)(F)F)C(F)(F)C(F)(F)F` (stereo not given), the result in experiment [1], in experiment [2], in experiment [3], in experiment [4], in experiment [19] and in experiment [6] was inactive. For the same compound, the call in experiment [7], in experiment [8], in experiment [9], in experiment [10], in experiment [11] and in [12] was inactive. Moreover, the outcome in experiment [13], in experiment [14], in [15], in [18] and in [16] was inactive.
